A selection: hits, their analogues and other compounds. The true share with any hit is near 18%.
DT40 TDP1 CPT: qHTS for Inhibitors of human tyrosyl-DNA phosphodiesterase 1 (TDP1): qHTS in cells in presence of CPT | 12% of 420,000 active | AID 686979, 2013 | Potency, µM (highest dose often 46.2 µM), most hits filed as inhibitors | chicken DT40 Tdp1-/-;hTDP1 cells + 20 nM CPT, ATP luminescence, 48 h; also: nearly all actives have a fitted effect of over 55% in size
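Chicken DT40 Tdp1-/- cells stably complemented with human TDP1 were seeded at 400 cells/well in medium containing 20 nM camptothecin, exposed to pin-transferred compounds, and grown at 37 °C for at least 48 hr. Viability was read as ATP luminescence.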
TGFb inhibitor: qHTS for Inhibitors of TGF-b. HepG2 CAGA-GFP TGF-b/SMAD3 reporter, GFP fluorescence, 18 h; TGF-beta stimulated, 500 pg/mL final. Potency, µM (titrated, usually from 46.1 µM), usual class: inhibitors. 1.2% of 410,000 active; also: nearly all actives have a fitted effect of over 65% in size
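Inhibition was scored as loss of TGF-beta-induced (500 pg/mL final, 18 hours, 37 degrees C) GFP in HEPG2 cells carrying a CAGA-GFP reporter, in DMEM with 1% FBS. Well GFP was summed per cell; Activity was normalised to unstimulated and stimulated DMSO wells, then concentration-response fitting.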
HepG2 tox: qHTS for Inhibitors of TGF-b: Cytotox Counterscreen; HepG2 CAGA-GFP viability, ATP luminescence, 18 h; 0.76% of 410,000 active; Potency, µM (titrated, usually from 46.1 µM), usual class: cytotoxic
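HepG2 CAGA-GFP cells (1000/well, DMEM with 1% FBS) received compound, then TGF-beta at 500 pg/mL final, and were incubated 18 hours at 37 degrees C. Viability was read by CellTiter-Glo luminescence. Media-only wells were set as complete cell-killing and DMSO as no toxicity.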
IL1B secr inh: qHTS for Inhibitors of Inflammasome Signaling: IL-1-beta AlphaLISA Primary Screen. 4.7% of 360,000 active. AID 743279, 2014. THP-1 LPS/ATP IL-1B secretion, AlphaLISA, 16 h; hits give low values. activity change, % at 57.5 µM; in the data active = activity change below about -50%; inconclusive = mostly about -30% to -49%
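THP-1 cells pretreated 1 hr with compounds (up to 57.5 uM final), then stimulated with LPS (250 ng/mL final) plus ATP (1.25 mM final); secreted IL-1B measured by AlphaLISA after 16 hr, decreased signal indicating inhibition.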
TDP1 cell noCPT: qHTS for Inhibitors of human tyrosyl-DNA phosphodiesterase 1 (TDP1): qHTS in cells in absence of CPT | DT40 Tdp1-/- hTDP1 cells, no CPT, ATP luminescence, 48 h | Potency, µM (top dose mostly 46.2 µM), usual class: inhibitors | 15% of 420,000 active | AID 686978, 2013; also: nearly all actives have a fitted effect of over 55% in size
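Camptothecin absent (DMSO only). Human TDP1-complemented DT40 knockout cells, 400 cells/well, 37 °C for minimum 48 hr; ATP measured via CellTiter-Glo, 30 min dark incubation, luminescence.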
TDP1 block: qHTS Assay for Inhibitors of Tyrosyl-DNA Phosphodiesterase (TDP1). Tyrosyl-DNA phosphodiesterase 1 (Homo sapiens), Q9NUW8. AID 485290, 2010. recombinant TDP1, AlphaScreen DNA substrate cleavage. 0.28% of 350,000 active. Potency, µM (highest dose often 130 µM), hits mostly inhibitors; also: nearly all actives have a fitted effect of over 40% in size
Target sequence (Q9NUW8 whole entry, looked up): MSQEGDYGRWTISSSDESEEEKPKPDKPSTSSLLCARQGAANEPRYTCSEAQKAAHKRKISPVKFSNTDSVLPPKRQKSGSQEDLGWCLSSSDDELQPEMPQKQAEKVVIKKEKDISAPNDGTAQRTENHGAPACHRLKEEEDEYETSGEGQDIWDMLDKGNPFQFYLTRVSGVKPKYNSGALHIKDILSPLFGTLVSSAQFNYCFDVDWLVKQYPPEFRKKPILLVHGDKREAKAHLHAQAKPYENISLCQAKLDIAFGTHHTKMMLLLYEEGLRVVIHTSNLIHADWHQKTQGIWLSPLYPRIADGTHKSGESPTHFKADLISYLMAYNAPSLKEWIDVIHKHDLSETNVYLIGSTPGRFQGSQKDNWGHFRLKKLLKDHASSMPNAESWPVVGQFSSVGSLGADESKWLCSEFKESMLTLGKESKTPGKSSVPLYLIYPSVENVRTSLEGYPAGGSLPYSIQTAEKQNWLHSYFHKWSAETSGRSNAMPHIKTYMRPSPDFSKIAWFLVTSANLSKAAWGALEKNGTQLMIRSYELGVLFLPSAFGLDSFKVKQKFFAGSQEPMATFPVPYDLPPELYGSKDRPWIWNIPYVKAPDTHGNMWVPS
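E. coli-derived human Tdp1, 1 nM final. Cpd preinc 15 min RT; substrate 15 nM final, 5 min RT; AS bead mix 10 ug/ml final, 10 min RT. Signal loss = tyrosine-FITC cleavage. No-enzyme wells = max signal.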
Each line names hits and unclear results; the compound was inactive in the other large screens; ! = not confirmed by another sample. Unless noted, calls follow the shape of the dose curve; as a rule, active = well fitted curve in the direction sought with a large enough effect; inconclusive = small, poorly fitted or top-dose-only effect, or another doubt; inactive = no such curve, though single readings can be large; an effect the other way counts as inactive or inconclusive.

COc1ccc(CCNC(=O)Nc2nc(C(N)C3CCCCC3)cs2)cc1OC (stereo unspecified)	DT40 TDP1 CPT inconclusive, IL1B secr inh -52, TDP1 cell noCPT inconclusive (no result: TDP1 block)
CC(C)(C)[C@@H]1COC(=O)[C@H](Cc2ccc(F)cc2)CC/C=C\C[C@H](CC(=O)N(CCO)Cc2ccccc2)C(=O)N1	DT40 TDP1 CPT 9.2µM, TGFb inhibitor inconclusive, IL1B secr inh inconclusive, TDP1 cell noCPT 9.2µM
CC1COc2c(N3CCN(C)CC3)c(F)cc3c(=O)c(C(=O)O)cn1c23 (stereo unspecified)	DT40 TDP1 CPT 21µM!, TDP1 cell noCPT 13µM!
Cc1ccc(Nc2nc3ccccc3n3nnnc23)cc1	none
CCOC(=O)N1CCN(S(=O)(=O)c2ccc(OCC)c(C)c2)CC1	DT40 TDP1 CPT inconclusive, TDP1 cell noCPT 9.2µM
Cc1nc(SC(C)C(=O)NCC2CCCO2)c2cc(-c3ccccc3)sc2n1 (stereo unspecified)	DT40 TDP1 CPT 14.6µM, IL1B secr inh -63.1, TDP1 cell noCPT 14.6µM
Cc1ccc(S(=O)(=O)C(CNC(=O)C(=O)NCc2ccc(Cl)cc2)c2cccs2)cc1 (stereo unspecified)	DT40 TDP1 CPT inconclusive, TDP1 cell noCPT inconclusive (no result: IL1B secr inh)
COc1ccccc1NC(=O)C1=C(C)Nc2nc(SCc3ccccc3F)nn2C1c1cccs1 (stereo unspecified)	DT40 TDP1 CPT 8.2µM, TDP1 cell noCPT 9.2µM (no result: IL1B secr inh)
COc1cc(NS(=O)(=O)c2ccc3c(c2)CCN3S(C)(=O)=O)cc(OC)c1	DT40 TDP1 CPT 18µM, TDP1 cell noCPT 5.2µM (no result: IL1B secr inh)
COc1ccc(C(=O)NC2CC(C)(C)Cc3occc32)cc1 (stereo unspecified)	TDP1 cell noCPT inconclusive
CC(=O)Nc1cccc(-c2ccnc3c2CC(C)(C(=O)Nc2ccc(Cl)c(C(F)(F)F)c2)O3)c1 (stereo unspecified)	DT40 TDP1 CPT 10.3µM, TGFb inhibitor inconclusive, IL1B secr inh -66.8, TDP1 cell noCPT 13µM (no result: TDP1 block)
COc1ccc(C2c3cccn3CCN2S(=O)(=O)c2ccc([N+](=O)[O-])cc2)cc1 (stereo unspecified)	DT40 TDP1 CPT inconclusive, TDP1 cell noCPT inconclusive (no result: IL1B secr inh)
CCOc1ccc(S(=O)(=O)Nc2ccc3oc(C)c(C(=O)OCCOC)c3c2)cc1	DT40 TDP1 CPT 1.8µM, TGFb inhibitor inconclusive, TDP1 cell noCPT 1.5µM (no result: IL1B secr inh)
Cc1ccc(NC(=O)c2oc3ccc(S(=O)(=O)N4CCOCC4)cc3c2C)c(C)c1	DT40 TDP1 CPT inconclusive, TDP1 cell noCPT inconclusive
CC1=CC(C)C2COC(c3ccc[n+](C)c3)C1C2C (stereo unspecified)	DT40 TDP1 CPT 8.2µM, TDP1 cell noCPT 8.2µM
Cc1ccc(C(=O)Nc2cccc(NC(=O)c3ccc(C)c([N+](=O)[O-])c3)n2)cc1[N+](=O)[O-]	DT40 TDP1 CPT inconclusive, TGFb inhibitor inconclusive, TDP1 cell noCPT 16µM (no result: TDP1 block)
NNC(=O)c1cc(C23CC4CC(CC(C4)C2)C3)[nH]n1	none
COc1ccccc1-c1cc2nc(NCCc3ccncc3)ccn2n1	DT40 TDP1 CPT inconclusive, TDP1 cell noCPT inconclusive (no result: TDP1 block)
CCOc1ccc(CCNC(=O)CN2C(=O)COc3ccc(S(=O)(=O)N(CC)CC)cc32)cc1	DT40 TDP1 CPT 23µM, TGFb inhibitor inconclusive, TDP1 cell noCPT inconclusive (no result: IL1B secr inh)
Cc1cccc(OCC(=O)Nc2ccc3c(c2)N(C)C(=O)c2ccccc2S3)c1	DT40 TDP1 CPT 10µM, TGFb inhibitor inconclusive, TDP1 cell noCPT 10µM (no result: IL1B secr inh)
COc1ccc(-n2ncc(C(=O)NCc3cccs3)c2C2CCN(C(=O)OC(C)(C)C)CC2)cc1	DT40 TDP1 CPT inconclusive, TDP1 cell noCPT inconclusive (no result: IL1B secr inh)
CCCCn1c(SCC(=O)Nc2ccc3c(c2)CCC3)nc2ccccc2c1=O	DT40 TDP1 CPT inconclusive
COc1ccc(-c2oc3cccnc3c2/C=C/c2ccc(OC)c(OC)c2)cc1	DT40 TDP1 CPT inconclusive, TGFb inhibitor inconclusive, IL1B secr inh inconclusive, TDP1 cell noCPT inconclusive (no result: TDP1 block)
COc1ccccc1NC(=O)Nc1nc(C(N)C2CCCCC2)cs1 (stereo unspecified)	DT40 TDP1 CPT 23µM, TGFb inhibitor inconclusive, HepG2 tox 11µM, TDP1 cell noCPT 15µM (no result: IL1B secr inh, TDP1 block)
O=[N+]([O-])c1ccc(/C=C/C2=NN(c3ccccc3)C(c3ccco3)C2)o1 (stereo unspecified)	DT40 TDP1 CPT inconclusive, TDP1 cell noCPT inconclusive
COc1ccc(-n2nc(C(=O)N(C)C)nc2-c2ccccc2)cc1	none
O=c1[nH]c2cc3c(cc2cc1CN(CCc1ccccc1)C(=S)NCCCN1CCOCC1)OCCO3	DT40 TDP1 CPT inconclusive, TDP1 cell noCPT 21µM (no result: TDP1 block)
CCN1C(=O)CC(N2CCN(c3ccc(Cl)cc3)CC2)C1=O (stereo unspecified)	none
CSc1ncccc1C(=O)OCC(=O)Nc1ccc(N2CCOCC2)cc1	none
Cc1ccc(C)c(CN2CCC(n3nccc3NC(=O)CCCc3ccccc3)CC2)c1	DT40 TDP1 CPT inconclusive, TGFb inhibitor inconclusive, IL1B secr inh inconclusive, TDP1 cell noCPT inconclusive
COc1cccc(NC(=O)Cn2nc(C)c3c(C)n(-c4ccccc4)nc3c2=O)c1	none (no result: IL1B secr inh)
CN(C(=O)COC(=O)c1ccccc1Cc1ccccc1)C1CCS(=O)(=O)C1 (stereo unspecified)	none
CCN(CC)CCCNC(=O)/C=C/C(=O)O	DT40 TDP1 CPT 18.4µM, TDP1 cell noCPT 20.6µM
Cc1ccc(C(=O)N/N=C/c2cn(Cc3ccccc3)c3ccccc23)cn1	DT40 TDP1 CPT inconclusive, TGFb inhibitor 1.6µM, HepG2 tox 0.56µM, TDP1 cell noCPT 21µM
Cc1ccc(S(=O)(=O)/N=C(/Nc2ccc([N+](=O)[O-])cc2[N+](=O)[O-])c2ccccc2)cc1	DT40 TDP1 CPT inconclusive, TGFb inhibitor inconclusive, IL1B secr inh -67, TDP1 cell noCPT inconclusive
Cc1cc(NC(=O)CSc2nc3c(C)cccc3cc2C#N)no1	DT40 TDP1 CPT inconclusive, TDP1 cell noCPT 15µM
CCOc1ccc(NC(=O)CCc2c(C)nc3nc(C)nn3c2C)cc1	none (no result: IL1B secr inh)
O=C(NNC(=S)Nc1ccc(Cl)cc1)c1ccccc1	TDP1 cell noCPT inconclusive
Cc1ccc(C(=O)NCCc2ccccc2)cc1S(=O)(=O)N1CCOCC1	none
CN(C)c1ccc(C=Cc2nccc3ccccc23)cc1	DT40 TDP1 CPT inconclusive, TDP1 cell noCPT inconclusive (no result: TDP1 block)
Cc1cccc(C2c3[nH]c4ccccc4c3CCN2Cc2cccn2-c2ncccn2)c1 (stereo unspecified)	DT40 TDP1 CPT inconclusive, TGFb inhibitor inconclusive, IL1B secr inh -87, TDP1 cell noCPT 23µM
CCC1CCC2(CC1)NNC(=S)NN2	DT40 TDP1 CPT inconclusive, TDP1 cell noCPT 18.4µM

Compound activity deposited in PubChem BioAssay by National Center for Advancing Translational Sciences (NCATS).
